# Results reported in PubChem BioAssay (Tox21).
# Inconclusive results are not listed. Calls of active or inactive are those of the source. Calls come from the whole dose curve.
# Test: qHTS assay to identify small molecule antagonists of the estrogen receptor alpha (ER-alpha) signaling pathway using the BG1 cell line (AID 743080);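 note: BG1 cells stimulated with 17beta-estradiol alongside compound; nearly all actives have a fitted effect of over 25% in size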
# Details: BG1Luc4E2 ERE-luciferase antagonist mode, luminescence; series mostly up to 70.3 µM; activity change, negative = inhibition: at the top concentration
# Source text: National Center for Advancing Translational Sciences [NCATS]
# NIH Chemical Genomics Center [NCGC]
# U.S. Environmental Protection Agency [EPA]
# National Institutes of Environmental Health Sciences [NIEHS]
# National Toxicology Program [NTP]
# U.S. Food and Drug Administration [FDA]
# Estrogen receptor (ER), a nuclear hormone receptor, plays an important role in development, metabolic homeostasis and reproduction. Endocrine disrupting chemicals (EDCs) and their interactions with steroid hormone receptors like ER causes disruption of normal endocrine function. Therefore, it is important to understand the effect of environmental chemicals on the ER signaling pathway. To identify ER antagonists, BG1-Luc-4E2 cell line (provided by Dr. Michael Denison from University of California) has been used to screen the Tox21 10K compound library. BG1Luc4E2 cell line endogenously expresses full-length ER-alpha and is stably transfected with a plasmid containing four estrogen responsive elements (ERE) upstream of a luciferase reporter gene.
# Tox21 Assay Protocol Summary:
# BG1-Luc-4E2 cells were cultured in phenol red free assay medium containing 10% charcoal stripped FBS for 5 days before the assay was performed. The cells were dispensed at 4,000 cells/4 uL of assay medium per well into white wall/solid-bottom 1536-well plates using a Multidrop Combi (ThermoFisher Scientific, Waltham, MA) dispenser. The assay plates were incubated at a 37C and 5% CO2 for 24 h, and then 23 nL of compounds dissolved in DMSO, positive controls or DMSO only was transferred to the assay plate using a Pintool station (Kalypsys, San Diego, CA), followed by addition of 1 uL of 17beta-estradiol in assay medium using a Flying Reagent Dispenser (Aurora Discovery, San Diego, CA). After the plates were incubated at 37 C and 5% CO2 for 21.5 h, 1 uL of CellTiter-Fluor reagent (Promega, Madison, WI) of measuring cytotoxicity was added using Flying Reagent Dispenser (FRD) to each well. The assay plates were incubated at 37 C and 5% CO2 for additional 30 min and the fluorescence intensity was quantified by a ViewLux plate reader (PerkinElmer, Shelton, CT). For measuring luciferase reporter gene activity, 4 uL of ONE-Glo reagent (Promega) was added to each plate using an FRD and luminescence was quantified by a ViewLux plate reader after 30 min incubation at room temperature.
# % is set by controls: 0 for no effect and ±100 for the full control effect; potency is the fitted concentration of half-maximal effect.
SMILES,"activity change, negative = inhibition",Potency
O=C(OCCOCCOCCOC(=O)c1ccccc1)c1ccccc1,3.66% (inactive),
C/C(=C\C(C)CC(C)CC(C)C)C1CC(=O)OC1=O (stereo not given),-4.06% (inactive),
COc1cc(C)c(Cc2cnc(N)nc2N)cc1OC,11.6% (inactive),
Nc1ccc(F)cc1F,-0.227% [at 95 µM] (inactive),
NC(=O)c1cc[n+](CC2=C(C(=O)[O-])N3C(=O)[C@@H](NC(=O)Cc4cccs4)[C@H]3SC2)cc1,-24.5% [at 32.5 µM] (inactive),
CCC[Si](OC)(OC)OC,3.71% (inactive),
C=CC(=O)OCCCCCCCCCC,-7.18% (inactive),
O=C1C=CCCC1,3.38% [at 95 µM] (inactive),
Cc1c(Cl)cccc1Nc1ccccc1C(=O)O,0.567% (inactive),
O=C1CCCN1CCO,-0.157% (inactive),
Nc1ncnc2c1ncn2[C@@H]1O[C@H](CO)[C@@H](O)[C@H]1O,-11% (inactive),
COC(=O)Cc1cccc2ccccc12,0.873% (inactive),
O=C(O)c1ccccc1-n1cc(C(=O)O)c(=O)c2cc(Nc3c(F)cc(F)cc3Cl)c(Cl)cc21,13.6% (inactive),
CCCCCCCCCCCCN1CCOCC1,-0.968% (inactive),
CC(C)=CCC/C(C)=C/C=N/O,-12% (inactive),
CC(C)C/C=C(\C=O)c1ccccc1,-4.48% (inactive),
CCCCOC(=O)C(C)Oc1ccc(Oc2ccc(C(F)(F)F)cn2)cc1 (stereo not given),-15.2% (inactive),
CC(COc1ccccc1)NC(C)C(O)c1ccc(O)cc1 (stereo not given),3.29% [at 32.5 µM] (inactive),
CC1=CC(=C(c2ccc(N)cc2)c2ccc(N)cc2)C=CC1=N,-25% [at 8.47 µM] (inactive),
Cc1cc(C)c(C)c(O)c1,-1.1% (inactive),

SMILES,"activity change, negative = inhibition",Potency
C=CCCC,2.44% [at 95 µM] (inactive),
O=C(O)CCc1nc2ccccc2[nH]1,6.66% (inactive),
CC1=C(C)C(=O)C(CCCCC#CCCCC#CCO)=C(C)C1=O,,15 µM (active)
O=c1[nH][nH]c2ccccc12,-11.6% [at 95 µM] (inactive),
CNc1ccccc1,9.89% (inactive),
CC1(COc2ccc(CC3SC(=O)NC3=O)cc2)CCCCC1 (stereo not given),2.71% (inactive),
CC(C)(C(=O)O)c1ccc(C(O)CCCN2CCC(C(O)(c3ccccc3)c3ccccc3)CC2)cc1 (stereo not given),-4.65% (inactive),
CC1=C(C)C(=O)C(C(CCCCCC(=O)O)c2ccccc2)=C(C)C1=O (stereo not given),-12.6% (inactive),
CC(=O)Nc1cccc(N)c1,-16.5% [at 95 µM] (inactive),
CC(C)=CCC[C@H](C)CCO,-7.44% (inactive),
CC(C)CC(C)(C)C,-0.802% [at 95 µM] (inactive),
C1=COCCC1,-6.43% (inactive),
SCCOCCOCCS,-0.52% (inactive),
CC(C)CCCCCOC(=O)CS,-0.095% (inactive),
O=C(N[C@@H](Cc1ccccc1)[C@@H](O)C(=O)N1C[C@@H](O)[C@@H](O)C1)c1cc2cc(Cl)ccc2[nH]1,-23% (inactive),
CC1(C)[C@@H]2CC[C@]3(C2)[C@@H]1C(=O)CCC3(C)C,-4.92% (inactive),
CCn1nc(Cc2ccccc2)cc1C1CCN(C[C@H]2C[C@H](N(C)[C@@H](C(=O)O)C(C)C)C[C@@H]2c2cccc(F)c2)CC1,-7.57% (inactive),
OCCc1ccncc1,0.0536% (inactive),
N#CCCCC(C#N)CCC#N (stereo not given),0.565% (inactive),
CC(CCl)OC(C)CCl (stereo not given),-8.15% (inactive),
